Assay outcomes: PubChem, NMMLSC
Sampled rows, rich in hits. Any-hit rate of the full collection: about 3.5%.
BoNT A protease: BoNT/A light chain protease inhibitors, primary screen, biochemical, flow cytometry, MLPCN library. Botulinum neurotoxin type A light chain protease (Clostridium botulinum A str. ATCC 3502). multiplex microsphere protease substrate cleavage. inhibition, % at 10 µM. 360,000 tested, 0.17% active. AID 588499, 2011; note: plate controls were buffer without enzyme for full effect and enzyme alone for no effect
Bead autofluor: compound fluorescence in toxin protease inhibitor counterscreen; compound autofluorescence counterscreen, microsphere flow cytometry; hits give high values; AID 624483; 360,000 tested, 3.1% active; fluorescence intensity (test concentration not listed); in the data active = fluorescence intensity above about 16000; inconclusive = no clear call, values can overlap the other calls
Anthrax LF prot: Bacillus anthracis LF protease inhibitors, primary screen, biochemical, multiplex microsphere, MLPCN library | Lethal factor (Bacillus anthracis), P15917 | multiplex microsphere protease cleavage assay | inhibition, % at 10 µM | 360,000 tested, 0.12% active | AID 588501, 2011; note: plate controls were buffer without enzyme for full effect and enzyme alone for no effect
BoNT F protease: BoNT/F light chain protease inhibitors, primary screen, biochemical, flow cytometry, MLPCN library. Multiplex microsphere protease cleavage assay. 360,000 tested, 0.22% active. inhibition, % at 10 µM; in the data active = inhibition above about 35%, passing the limit was not always enough; inconclusive = no clear call, values can overlap the other calls; note: plate controls were buffer without enzyme for full effect and enzyme alone for no effect
* = called active by the depositor; ? = inconclusive. Cut-off read from the data, not from the text of the source, unless noted: active = inhibition above about 30%; inconclusive = no clear call, values can overlap the other calls; inactive = below that.

SMILES	BoNT A protease	Bead autofluor	Anthrax LF prot	BoNT F protease
CCCN(C(=O)CSc1nnc(-c2ccc3c(c2)OCO3)o1)C1CCS(=O)(=O)C1 (configuration not stated)	-0.9	4124	-7.8	-10.7
CC(=O)OC(C(=O)NC1CCCCC1)c1ccc(C)cc1 (configuration not stated)	-0.1	3626	0.5	-0.4
COCc1cn(-c2nc3ccccc3s2)nn1	0.5	6155	2.5	-1.5
CCOCCCn1c(SCC(=O)NCc2ccco2)nc2c(sc3ccccc32)c1=O	-0.2	9584	-11.2	5.6
CCC(=O)Nc1ccc2nc(SCC(=O)N3CCCC3)sc2c1	3.6	20940*	-18.3	1.5
Cc1cc(C)cc(C(O)c2ncc(-c3cccc(C(F)(F)F)c3)[nH]2)c1 (configuration not stated)	-0.3	4078	1.4	-3.5
O=C(Nc1cccnc1)Nc1ccc(F)c(Cl)c1	?	23140*	-0.6	0.4
CC1(Oc2ccccc2-c2ccn[nH]2)CCN(Cc2ccc(OC(F)(F)F)cc2)C1 (configuration not stated)	-0.1	3632	-0.2	-9.7
CN1C(=O)C(O)(CC(=O)c2cccnc2)c2ccccc21 (configuration not stated)	-2.7	23918*	-2.7	-5.4
Cc1cc(F)ccc1S(=O)(=O)N1CCCCC1CCNC(=O)C(=O)NCc1ccccn1 (configuration not stated)	8.3	4504	4.9	10.0
CC(=O)Nc1ccccc1NC(=O)C(F)(F)F	-1.2	16513*	-2.2	-5.8
Cc1cccc(C(O)c2ncc(-c3ccc(Cl)cc3)[nH]2)c1C (configuration not stated)	-0.4	3776	-2.8	-3.1
C[C@@H]1CN([C@@H](C)CO)C(=O)c2cc(C#Cc3ccccc3)cnc2O[C@H]1CN(C)C(=O)c1ccccc1F	-0.5	3384	-1.9	-9.3
Cc1cccc(C)c1NC(=O)C1c2ccccc2OCC(=O)N1CCc1ccccc1 (configuration not stated)	0.1	3935	-8.2	-1.4
CCCCN(C(=O)c1ccc(N2C(=O)c3ccccc3C2=O)cc1)c1c(N)n(CC(C)C)c(=O)[nH]c1=O	1.0	5166	-2.2	2.9
CC(C)n1cc(C#N)c(N)n1	-0.3	3318	0.7	-1.1
CCCCSc1nnc(-c2ccc(NC(=O)CCc3ccccc3)cc2)n1C	3.3	20381*	-11.3	4.6
CC(Cc1ccccc1)NC(=O)C1(c2ccccc2)CCOCC1 (configuration not stated)	?	22824*	-1.7	-0.7
Cc1ccc(C(=O)Nc2nnc([C@H]3C[C@H](O)[C@@H](CO)O3)s2)cc1	-0.1	3353	-5.9	0.9
CN(c1cccc(NC(=O)Nc2cccc(Cl)c2)c1)S(C)(=O)=O	0.0	4253	5.1	6.9
Cc1ccccc1-c1nnc(SCC(=O)Nc2ccc(Cl)cc2)n1N	2.1	15729	-1.0	1.3
CCOC(=O)N1CCN(c2ncnc3c2oc2nc(C(C)C)c4c(c23)CCC4)CC1	3.7	20792*	-5.3	4.3
COCCn1nnnc1CN1CCC(NC(=O)c2ccc(Br)cc2)CC1	0.3	3728	-3.1	-2.0
O=C(CN1C(=O)COc2ccccc21)NCc1ccc(C(=O)O)cc1	0.7	22844*	1.3	2.3
O=C(O)CSc1nc2c(c(=O)[nH]1)CCCC2	-7.7	24867*	-1.5	-8.6
SMILES	BoNT A protease	Bead autofluor	Anthrax LF prot	BoNT F protease
CCOC(=O)C1=C(C)NC2=C(C(=O)CC(C)(C)C2)C1c1cccc(C)n1 (configuration not stated)	-1.1	20812*	-0.8	-2.0
CCOC(=O)C(C)(C)Sc1ncnc2nc[nH]c12	?	23381*	-0.6	2.7
COCCCNC(=O)c1ccc(-c2nc3ccccc3nc2-c2ccccc2)cc1	-1.7	6662	-5.3	-1.0
O=[N+]([O-])c1cccc(CN(CCO)Cc2ccccc2)c1	-1.4	16829*	-1.0	-5.3
Cc1ccc(-c2nc(CS(=O)CC(=O)NCc3ccc4c(c3)OCO4)c(C)o2)cc1 (configuration not stated)	-0.9	6015	-0.5	-5.4
COc1ccc(N(CC(O)CN2C(=O)NC(C)(C)C2=O)S(=O)(=O)c2ccccc2)cc1 (configuration not stated)	-0.7	23290*	-0.5	-1.5
CCOC(=O)N1CCC(NC(=O)CCc2c(C)nc3ncnn3c2C)CC1	?	22017*	-0.6	0.7
O=S(=O)(Cc1ccccc1)Nn1cnnc1	-0.5	22495*	0.4	-0.7
C=CCn1c(SCC(=O)Nc2cc(C)nn2-c2ccccc2)nnc1C1CCCCC1	?	23513*	-3.1	-5.1
CC(=O)Oc1ccc(Cn2c(C)c(C(=O)NCCC#N)sc2=O)cc1	0.2	5350	-8.2	7.3
O=C1c2cccnc2C(=O)N1Cc1ccc(F)cc1	2.6	21659*	-9.4	3.0
